Source: PubChem BioAssay (EPA / NIEHS)
Several values for one entry are separate records, joined by “and”; a condition that tells them apart may be missing. Identical values can stand only once. Results filed as inconclusive are left out. Some compounds were tested as several samples or in several runs, with calls that do not always agree. Activity calls are given as the source filed them. How the source made its calls, unless noted: active means hit-call score of the fitted dose curve at least 0.9, where 1 is the maximum; inconclusive means response in the unintended direction; inactive means score below 0.9.

Experiments:
[1] = biological target: Agonist Androgen Response Element (ARE), AR (gene 367) (UniProt P10275); test: OT_AR_ARELUC_AG_1440: Odyssey Thera (OT) 24-hour CHO-K1 Luciferase Assay for Agonist Androgen Response Element (ARE) (AID 2283379)
Chain of Agonist Androgen Response Element (ARE), AR (gene 367) (P10275 whole entry, looked up): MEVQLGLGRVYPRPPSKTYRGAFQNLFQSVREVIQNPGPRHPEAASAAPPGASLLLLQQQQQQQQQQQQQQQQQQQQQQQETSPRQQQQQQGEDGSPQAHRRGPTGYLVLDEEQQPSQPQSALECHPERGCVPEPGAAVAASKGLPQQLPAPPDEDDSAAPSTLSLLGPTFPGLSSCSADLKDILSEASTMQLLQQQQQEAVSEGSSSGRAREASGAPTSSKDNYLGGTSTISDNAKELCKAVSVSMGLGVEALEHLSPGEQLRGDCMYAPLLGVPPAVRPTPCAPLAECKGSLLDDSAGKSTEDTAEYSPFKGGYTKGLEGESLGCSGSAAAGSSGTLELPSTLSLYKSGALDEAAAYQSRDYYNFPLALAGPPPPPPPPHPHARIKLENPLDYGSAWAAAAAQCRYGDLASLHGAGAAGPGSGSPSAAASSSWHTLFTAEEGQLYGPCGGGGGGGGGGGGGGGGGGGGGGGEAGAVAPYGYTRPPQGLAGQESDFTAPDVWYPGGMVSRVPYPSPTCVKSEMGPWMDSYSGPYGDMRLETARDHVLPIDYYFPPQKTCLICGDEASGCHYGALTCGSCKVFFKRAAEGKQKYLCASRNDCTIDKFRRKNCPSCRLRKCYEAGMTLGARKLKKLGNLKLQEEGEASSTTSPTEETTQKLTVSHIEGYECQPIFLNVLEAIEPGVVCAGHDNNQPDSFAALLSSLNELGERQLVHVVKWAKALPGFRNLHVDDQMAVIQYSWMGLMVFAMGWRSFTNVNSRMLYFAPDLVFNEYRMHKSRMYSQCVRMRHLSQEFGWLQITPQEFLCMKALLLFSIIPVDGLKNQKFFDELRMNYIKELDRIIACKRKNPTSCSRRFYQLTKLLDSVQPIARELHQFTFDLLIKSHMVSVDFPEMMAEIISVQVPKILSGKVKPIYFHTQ
Outline: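 Readout: luciferase bioluminescence from CHO-K1 ARE-luc cells, measured 24 h post-dosing; agonism = increased mean luminescence vs DMSO controls, fitted in positive direction.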

[2] = biological target: Estrogen receptor (Homo sapiens) (UniProt P03372); test: OT_ERa_GFPERaERE_0480: Odyssey Thera (OT) 8-hour HeLa Transcription Induction Assay for Estrogen Receptor (AID 2283381; active means hit-call score of the fitted dose curve at least 0.9, where 1 is the maximum; inactive means score below 0.9)
Chain of Estrogen receptor (Homo sapiens) (P03372 whole entry, looked up): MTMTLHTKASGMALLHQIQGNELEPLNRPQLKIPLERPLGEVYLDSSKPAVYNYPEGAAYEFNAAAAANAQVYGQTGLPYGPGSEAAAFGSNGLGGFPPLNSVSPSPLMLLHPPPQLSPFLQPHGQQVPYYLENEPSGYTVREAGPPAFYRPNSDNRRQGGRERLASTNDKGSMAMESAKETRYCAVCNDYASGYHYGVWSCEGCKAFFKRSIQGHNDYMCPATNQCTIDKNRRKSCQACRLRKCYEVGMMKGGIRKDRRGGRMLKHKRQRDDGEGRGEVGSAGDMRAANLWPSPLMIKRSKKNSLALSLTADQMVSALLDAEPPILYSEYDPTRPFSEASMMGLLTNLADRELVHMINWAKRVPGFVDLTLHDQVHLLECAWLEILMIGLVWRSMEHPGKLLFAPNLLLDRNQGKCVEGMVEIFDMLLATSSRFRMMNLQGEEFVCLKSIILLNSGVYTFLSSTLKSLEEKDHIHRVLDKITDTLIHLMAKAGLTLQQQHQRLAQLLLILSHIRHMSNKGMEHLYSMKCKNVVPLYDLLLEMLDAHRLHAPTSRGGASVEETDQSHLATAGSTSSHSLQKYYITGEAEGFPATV
Outline: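 Human cervical HeLa cells were treated for 8 hours, after which ERE-driven GFP induction was measured by fluorescence microscopy; increases over DMSO baseline defined activity.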

[3] = biological target: Estrogen receptor (Homo sapiens) (UniProt P03372); test: OT_ERa_GFPERaERE_0120: Odyssey Thera (OT) 2-hour HeLa Transcription Induction Assay for Estrogen Receptor (AID 2283382)
Outline: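 Cells (human cervical HeLa) receive compound, incubate 2 hours, then are imaged for fluorescent reporter induction. Images are quantified by high content analysis, and activity is fitted as gain of signal against DMSO.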

[4] = biological target: Bile acid receptor (Homo sapiens) (UniProt Q96RI1); test: OT_FXR_FXRSRC1_0480: Odyssey Thera (OT) 8-hour HEK293T Protein-Complementation Assay for Farnesoid X receptor/SRC-1 Co-activator (AID 2283383)
Chain of Bile acid receptor (Homo sapiens) (Q96RI1 whole entry, looked up, the tested form may be a part): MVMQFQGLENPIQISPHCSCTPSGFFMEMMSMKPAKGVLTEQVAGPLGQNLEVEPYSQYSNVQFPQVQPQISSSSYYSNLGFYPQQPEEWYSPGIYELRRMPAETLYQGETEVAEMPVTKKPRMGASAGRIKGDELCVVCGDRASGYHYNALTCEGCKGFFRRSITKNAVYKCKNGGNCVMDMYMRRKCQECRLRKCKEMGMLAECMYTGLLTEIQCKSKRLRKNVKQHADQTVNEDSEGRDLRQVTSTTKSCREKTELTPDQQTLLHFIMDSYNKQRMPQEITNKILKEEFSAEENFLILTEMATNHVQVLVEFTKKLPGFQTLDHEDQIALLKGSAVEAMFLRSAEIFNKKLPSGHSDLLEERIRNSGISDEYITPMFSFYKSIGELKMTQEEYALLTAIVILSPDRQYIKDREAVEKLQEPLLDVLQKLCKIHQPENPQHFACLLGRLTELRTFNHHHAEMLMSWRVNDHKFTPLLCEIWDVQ
Outline: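 PCA, HEK293T, 8 h compound exposure; FXR–SRC-1 binding reconstitutes split reporter; fluorescence intensity; positive-direction fit vs DMSO.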

[5] = biological target: Bile acid receptor (Homo sapiens) (UniProt Q96RI1); test: OT_FXR_FXRSRC1_1440: Odyssey Thera (OT) 24-hour HEK293T Protein-Complementation Assay for Farnesoid X receptor/SRC-1 Co-activator (AID 2283384)
Outline: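 Measures ligand-driven FXR–SRC-1 co-activator recruitment in HEK293T via fragment complementation, fluorescence intensity at 24 h. DMSO served as negative control and baseline for gain-of-signal fitting.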

[6] = biological target: Peroxisome proliferator-activated receptor gamma (Homo sapiens) (UniProt P37231); test: OT_PPARg_PPARgSRC1_0480: Odyssey Thera (OT) 8-hour Protein-Complementation Assay for Peroxisome Proliferator-activated Receptor Gamma / SRC-1 Co-activator (AID 2283387);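 further: nuclear to cytoplasmic split Venus YFP fluorescence ratio reporting PPARg SRC-1 interaction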
Chain of Peroxisome proliferator-activated receptor gamma (Homo sapiens) (P37231 whole entry, looked up, the tested form may be a part): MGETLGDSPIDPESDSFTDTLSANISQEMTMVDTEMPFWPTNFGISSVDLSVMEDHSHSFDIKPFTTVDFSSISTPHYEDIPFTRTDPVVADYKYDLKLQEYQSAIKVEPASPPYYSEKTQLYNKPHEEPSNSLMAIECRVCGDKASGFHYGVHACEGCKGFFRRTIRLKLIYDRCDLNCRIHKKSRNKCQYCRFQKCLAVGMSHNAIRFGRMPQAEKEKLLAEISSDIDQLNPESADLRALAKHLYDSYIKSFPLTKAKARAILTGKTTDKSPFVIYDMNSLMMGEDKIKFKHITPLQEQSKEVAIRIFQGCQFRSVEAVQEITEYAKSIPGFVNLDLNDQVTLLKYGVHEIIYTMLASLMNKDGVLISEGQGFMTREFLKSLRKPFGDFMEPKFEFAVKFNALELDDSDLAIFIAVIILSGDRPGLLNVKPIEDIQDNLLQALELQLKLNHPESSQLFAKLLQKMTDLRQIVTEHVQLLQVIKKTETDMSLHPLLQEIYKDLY
Outline: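 Read-out: 488 nm N/C fluorescence ratio from complemented Venus YFP fragments, ≥350 cells per image, gain-of-signal fitted against DMSO baseline. Fusions of PPARg/SRC-1 with IFP1/IFP2 expressed transiently in HEK293T; compounds applied 8 h.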

[7] = biological target: human Norepinephrine Transporter (NET), SLC6A2 (gene 6530) (UniProt P23975); test: NVS_TR_hNET: NovaScreen (NVS) Transporter Assay for human Norepinephrine Transporter (NET) (AID 2283377);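 further: cell-free membrane protein extracted from CHO cells expressing human NET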;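 on AC50: displacement of radioligand from human NET seen as loss of scintillation signal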
Chain of human Norepinephrine Transporter (NET), SLC6A2 (gene 6530) (P23975 whole entry, looked up): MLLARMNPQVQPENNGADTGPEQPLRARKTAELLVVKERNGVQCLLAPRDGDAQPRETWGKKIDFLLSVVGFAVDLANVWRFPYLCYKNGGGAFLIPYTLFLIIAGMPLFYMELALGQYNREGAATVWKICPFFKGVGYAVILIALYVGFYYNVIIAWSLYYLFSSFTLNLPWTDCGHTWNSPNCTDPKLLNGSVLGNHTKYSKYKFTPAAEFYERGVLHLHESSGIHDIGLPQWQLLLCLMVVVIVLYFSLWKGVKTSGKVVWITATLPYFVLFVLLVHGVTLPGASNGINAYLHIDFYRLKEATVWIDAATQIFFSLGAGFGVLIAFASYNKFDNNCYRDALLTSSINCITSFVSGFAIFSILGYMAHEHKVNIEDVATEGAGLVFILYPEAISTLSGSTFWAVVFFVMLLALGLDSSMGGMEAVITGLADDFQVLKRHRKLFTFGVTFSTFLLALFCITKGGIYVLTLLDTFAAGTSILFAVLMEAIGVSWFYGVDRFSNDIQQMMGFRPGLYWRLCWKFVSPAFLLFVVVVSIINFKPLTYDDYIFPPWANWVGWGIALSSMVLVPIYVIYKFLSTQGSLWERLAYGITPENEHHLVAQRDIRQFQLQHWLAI
Outline: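 Single-concentration duplicate screen at 25 uM, then concentration-response for actives; displacement of specific radioligand from human NET in CHO membrane extracts, filter-based scintillation detection at 1 h relative to DMSO.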

[8] = biological target: Retinoic acid receptor RXR-alpha (Homo sapiens) (UniProt P19793); test: OT_NURR1_NURR1RXRa_1440: Odyssey Thera (OT) 24-hour HEK293T Protein Complementation Assay for Nurr1/retinoid X receptor (RXR) (AID 2283386)
Chain of Retinoic acid receptor RXR-alpha (Homo sapiens) (P19793 whole entry, looked up, the tested form may be a part): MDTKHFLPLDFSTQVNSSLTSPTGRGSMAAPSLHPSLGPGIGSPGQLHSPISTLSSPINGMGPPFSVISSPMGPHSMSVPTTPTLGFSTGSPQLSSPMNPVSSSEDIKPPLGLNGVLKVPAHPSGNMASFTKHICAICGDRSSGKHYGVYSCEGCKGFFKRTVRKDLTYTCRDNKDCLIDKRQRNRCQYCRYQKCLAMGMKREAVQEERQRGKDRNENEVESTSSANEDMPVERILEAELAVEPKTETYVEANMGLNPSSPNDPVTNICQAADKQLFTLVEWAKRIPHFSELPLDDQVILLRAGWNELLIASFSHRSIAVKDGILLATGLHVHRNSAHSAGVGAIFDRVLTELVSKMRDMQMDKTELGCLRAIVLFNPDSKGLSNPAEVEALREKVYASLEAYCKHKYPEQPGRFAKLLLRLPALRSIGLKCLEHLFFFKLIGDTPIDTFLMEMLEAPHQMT
Outline: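 Steps: fragment-tagged Nurr1 and RXRα expressed in HEK293T; compounds added; after 24 h, complemented reporter quantified by fluorescence intensity; signal increase over DMSO fitted as the single endpoint.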

[9] = biological target: mouse Estrogen Receptor alpha (Era), Esr1 (gene 13982) (UniProt P19785); test: NVS_NR_mERa: NovaScreen (NVS) Nuclear Receptor Binding Assay for mouse Estrogen Receptor alpha (Era) (AID 2283378);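 further: hit means loss of bound radioligand signal relative to DMSO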
Chain of mouse Estrogen Receptor alpha (Era), Esr1 (gene 13982) (P19785 whole entry, looked up): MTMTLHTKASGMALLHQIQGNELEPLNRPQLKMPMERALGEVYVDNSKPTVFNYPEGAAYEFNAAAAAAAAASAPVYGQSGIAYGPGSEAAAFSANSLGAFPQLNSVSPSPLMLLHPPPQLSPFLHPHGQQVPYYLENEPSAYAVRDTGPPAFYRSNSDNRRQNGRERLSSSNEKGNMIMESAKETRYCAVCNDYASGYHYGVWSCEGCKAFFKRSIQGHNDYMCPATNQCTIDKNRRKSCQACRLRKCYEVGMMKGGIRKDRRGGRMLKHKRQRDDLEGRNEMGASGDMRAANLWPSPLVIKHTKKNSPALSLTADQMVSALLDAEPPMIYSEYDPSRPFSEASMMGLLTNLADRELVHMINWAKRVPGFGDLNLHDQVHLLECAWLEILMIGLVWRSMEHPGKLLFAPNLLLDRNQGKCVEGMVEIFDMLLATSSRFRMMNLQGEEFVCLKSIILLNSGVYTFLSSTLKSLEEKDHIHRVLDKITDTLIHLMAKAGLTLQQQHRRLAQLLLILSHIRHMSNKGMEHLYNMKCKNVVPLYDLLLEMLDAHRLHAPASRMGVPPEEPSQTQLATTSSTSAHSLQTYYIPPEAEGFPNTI
Outline: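 Filter scintillation counts of bound radioligand, measured 18 h post-dose, gave the readout; decreased signal relative to DMSO controls indicated displacement from mouse Era. Primary screen ran in duplicate at 25 uM; active chemicals were retested across concentrations.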

[10] = biological target: Retinoic acid receptor RXR-alpha (Homo sapiens) (UniProt P19793); test: OT_NURR1_NURR1RXRa_0480: Odyssey Thera (OT) 8-hour HEK293T Protein Complementation Assay for Nurr1/retinoid X receptor (RXR) (AID 2283385)
Outline: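 Interaction of bait and prey reconstitutes a functional reporter, whose fluorescence was measured in HEK293T cells dosed with compound for 8 hours. Signal gain relative to DMSO defined the single endpoint.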

Measured: AC50

c1ccc2[nH]c(-c3cscn3)nc2c1
inactive: [1] | [2] | [3] | [4] | [5] | [6]

Oc1ccc(C(c2ccc(O)cc2)C(Cl)(Cl)Cl)cc1
inactive: [8] | [6]
active: [7] 4.42 µM

CCOC(=O)c1ccc(O)cc1
not listed: [1] | [6] | [7]
inactive: all other assays above

CCCCOCCOCCOCc1cc2c(cc1CCC)OCO2
inactive: [1] | [5] | [10] | [8] | [6]
active: [4] 33.1 µM

C#C[C@]1(O)CC[C@H]2[C@@H]3CCC4=CC(=O)CC[C@@H]4[C@H]3CC[C@@]21CC
active: [2] 15.1 µM and 8.91 µM | [3] 12.1 µM and 46.1 µM and 5.67 µM
inactive: [9] | [2] | [3] | [10] | [8] | [6]

CCCOC(=O)c1ccc(C(=O)OCCC)nc1
active: [5] 13.2 µM
not listed: [7] | [9] | [10]
inactive: all other assays above

CCOC(=O)COc1cc(-n2ncc(C(F)(F)F)c(C)c2=O)c(F)cc1Cl
inactive: [1] | [2] | [3] | [10] | [8] | [6]

N[C@@H](Cc1cc(I)c(Oc2ccc(O)c(I)c2)c(I)c1)C(=O)O
inactive: [9] | [2] | [3] | [6]
active: [9] 1.65 µM and 20 µM and 4.66 µM

CC1(C)C(C=C(Cl)Cl)C1C(=O)OCc1cccc(Oc2ccccc2)c1 (stereo not drawn)
inactive: [1] | [2] | [3] | [10] | [8]

C[C@]12C[C@H](O)[C@H]3[C@@H](CCC4=CC(=O)CC[C@@]43C)[C@@H]1CC[C@@H]2C(=O)CO
inactive: [9] | [2] | [3] | [4] | [5] | [10] | [8] | [6]
active: [4] 32.3 µM | [5] 16.8 µM

O=C(O)c1ccccc1
not listed: [1] | [4] | [5]
inactive: all other assays above

CSC(=O)c1cccc2nnsc12
inactive: [1] | [2] | [3] | [10] | [8] | [6]

CC(=O)[C@H]1CC[C@H]2[C@@H]3CCC4=CC(=O)CC[C@]4(C)[C@H]3CC[C@]12C
inactive: [9] | [2] | [3] | [10] | [8] | [6]
active: [9] 17.4 µM

CCCN(CCC)C(=O)SCC
inactive: [1] | [2] | [3] | [10] | [8] | [6]

N#CSCSc1nc2ccccc2s1
inactive: [7] | [1] | [3] | [10] | [6]
active: [7] 11.2 µM | [2] 88.1 µM | [8] 11.6 µM

CC(C)CCCCCCc1ccc(O)cc1
inactive: [9] | [6]
active: [9] 3.14 µM and 7.57 nM and 7.26 µM | [2] 147 nM and 116 nM and 263 nM | [3] 273 nM and 120 nM and 248 nM | [4] 11.5 µM and 11.3 µM

CCSC(=O)N(CC(C)C)CC(C)C
inactive: [1] | [2] | [3] | [8] | [6]

O=C(c1ccc(O)cc1O)c1ccc(O)cc1O
inactive: [9] | [1] | [4] | [10] | [8] | [6]
active: [9] 470 nM and 647 nM and 1.69 µM | [1] 722 nM and 29.3 µM | [2] 2.11 µM and 2.15 µM and 2.89 µM | [3] 2.24 µM and 2.25 µM and 2.67 µM | [5] 50 µM and 28 µM

O=C(c1ccccc1)C1CCCCC1
inactive: [9] | [1] | [2] | [3] | [4] | [5] | [10] | [8] | [6]
active: [1] 527 nM

CC(=O)S[C@@H]1CC2=CC(=O)CC[C@]2(C)[C@H]2CC[C@@]3(C)[C@@H](CC[C@@]34CCC(=O)O4)[C@H]12
active: [9] 6.63 µM
inactive: [9] | [2] | [3] | [10] | [8] | [6]

CC(C)(c1ccc(O)cc1)c1ccc(O)cc1
inactive: [9] | [1] | [10] | [8] | [6]
active: [7] 14.5 µM [middle of 4 runs]

c1ccc(Nc2ccccc2)cc1
inactive: [8] | [6]
active: [7] 3.18 µM | [10] 50 µM

O=C(O)C1(C(=O)Nc2ccc(Cl)cc2Cl)CC1
active: [8] 50 µM
not listed: [7] | [9] | [10]
inactive: all other assays above

Cc1nn(C)c(Oc2ccccc2)c1C=NOCc1ccc(C(=O)OC(C)(C)C)cc1
active: [4] 7.14 µM | [5] 9.92 µM | [10] 11.3 µM | [8] 15.7 µM
inactive: [1] | [2] | [3] | [10] | [8] | [6]
